Screens from PubChem BioAssay.
Luciferase inh: blocks purified firefly luciferase enzyme activity; purified P. pyralis luciferase, luminescence, biochemical; Potency, µM (titrated, usually from 115 µM), actives largely listed as inhibitors; actives 2.5% (n = 76,000); AID 1347043; also: nearly all actives have a fitted effect of over 65% in size
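Luminescence read by CCD imaging after purified firefly luciferase (10nM final) was added to substrate buffer holding 10uM D-luciferin and 10uM ATP, pH 7.5, pre-dosed with compound.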
NIH3T3 tox: cytotoxic compounds in NIH 3T3 cells; NIH 3T3 viability, CellTiter-Glo ATP luminescence, 48-72 h; Potency, µM (series often up to 96.7 µM), for the others: at the top dose activity change, negative = cytotoxicity, most hits filed as inhibitors; actives 4.3% (n = 94,000); AID 1345082; also: nearly all actives have a fitted effect of over 55% in size
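Mouse fibroblast NIH 3T3 cells, 400 per well, received compound via pintool and were incubated for 48 or 72 hr prior to CellTiter-Glo ATP luminescence measurement.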
NPR1 antag: antagonists of human natriuretic peptide receptor Npr1. P16066. HEK293 hNpr1 GloSensor cGMP, ANP-stimulated luminescence. Potency, µM (highest dose often 46.3 µM), without a hit: at the top dose activity change, negative = inhibition, usual class: inhibitors. actives 1.6% (n = 76,000). AID 1347048; calls by dose curve; also: nearly all actives have a fitted effect of over 60% in size
Target sequence (P16066 whole entry, looked up): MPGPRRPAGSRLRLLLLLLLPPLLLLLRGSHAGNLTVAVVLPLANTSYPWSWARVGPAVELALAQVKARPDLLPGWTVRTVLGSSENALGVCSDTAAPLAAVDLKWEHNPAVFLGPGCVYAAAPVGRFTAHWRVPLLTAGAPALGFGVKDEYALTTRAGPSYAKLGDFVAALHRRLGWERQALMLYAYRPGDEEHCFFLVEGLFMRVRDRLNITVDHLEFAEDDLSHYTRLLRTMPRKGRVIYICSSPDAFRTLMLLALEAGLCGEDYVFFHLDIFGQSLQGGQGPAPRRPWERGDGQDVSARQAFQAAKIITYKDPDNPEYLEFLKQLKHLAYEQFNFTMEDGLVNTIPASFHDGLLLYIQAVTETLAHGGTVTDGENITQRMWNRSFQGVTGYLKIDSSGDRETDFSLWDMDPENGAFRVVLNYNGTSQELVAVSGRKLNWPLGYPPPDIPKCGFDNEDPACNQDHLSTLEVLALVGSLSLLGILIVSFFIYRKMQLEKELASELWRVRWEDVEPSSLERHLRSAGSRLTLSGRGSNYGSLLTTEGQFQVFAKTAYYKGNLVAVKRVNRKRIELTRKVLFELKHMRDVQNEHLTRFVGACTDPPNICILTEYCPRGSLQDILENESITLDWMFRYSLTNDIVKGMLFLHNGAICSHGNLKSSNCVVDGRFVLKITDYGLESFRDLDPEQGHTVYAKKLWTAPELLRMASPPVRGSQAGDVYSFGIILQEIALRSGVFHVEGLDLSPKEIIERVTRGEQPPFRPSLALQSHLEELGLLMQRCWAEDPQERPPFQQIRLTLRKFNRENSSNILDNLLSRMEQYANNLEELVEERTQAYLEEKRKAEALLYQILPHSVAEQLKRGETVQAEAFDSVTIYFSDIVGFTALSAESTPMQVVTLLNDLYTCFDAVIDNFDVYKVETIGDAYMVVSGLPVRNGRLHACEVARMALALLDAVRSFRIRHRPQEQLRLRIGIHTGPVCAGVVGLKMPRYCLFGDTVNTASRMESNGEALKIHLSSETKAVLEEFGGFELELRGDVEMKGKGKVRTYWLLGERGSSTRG
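Compound pre-incubated 30 min at room temperature on GloSensor-loaded HEK293 cells stably carrying hNpr1 and the pGS-40F cGMP biosensor. Stimulation uses hNppA at 0.1 nM final; luminescence is taken at baseline and 20 min post-agonist.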
HEK293 tox: HEK 293 cell cytotoxicity; Potency, µM (titrated, usually from 115 µM), for the others: at the top dose activity change, negative = cytotoxicity, actives largely listed as inhibitors; actives 6.6% (n = 94,000); HEK 293 viability, ATP luminescence (CellTiter-Glo), 48-72 h; also: nearly all actives have a fitted effect of over 60% in size
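Viability of HEK 293 cells, plated at 250 cells/well, was judged by cellular ATP after compound treatment for 48 or 72 hr. Luminescence was imaged 10 min after CellTiter-Glo addition at room temperature.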
An asterisk follows results filed as active; i = inactive; ? = inconclusive; . = no result shown; ! = not active in a repeat; [ ] = dose if it differs, or a comment. Rows were chosen to be rich in hits. Some 11% of all compounds tested hit in one or more screens of this group. Unless noted, calls follow the shape of the dose curve; as a rule, active = well fitted curve in the direction sought with a large enough effect; inconclusive = small, poorly fitted or top-dose-only effect, or another doubt; inactive = no such curve, though single readings can be large; an effect the other way counts as inactive or inconclusive. % is scaled to controls: 0 for no effect and ±100 for the full control effect; potency is read from the fitted curve at half-maximal effect.

SMILES	Luciferase inh	NIH3T3 tox	NPR1 antag	HEK293 tox
CCOC(=O)NC1CCCN(Cc2cccc(-c3ccc(C)c(Cl)c3)c2)C1 (stereo not given)	.	?	.	39.8µM*
O=C1CCN(C(=O)c2ccco2)CCCC(c2nc(-c3ccccc3)no2)CCN1 (stereo not given)	28.2µM*	-5.0%	-5.4%	-28.2%
COCC1CN(C2CCC2)CC12CCN(C(=O)Cc1cccc(F)c1)CC2 (stereo not given)	i	?	-17.9%	50.1µM*
CN(Cc1ccc(-c2ccccc2)cc1)Cc1nccs1	44.7µM*	?	10µM*	?
CC(=O)N1CCCN(Cc2nnc(C(=O)N3CCC[C@@H]3c3cccc(F)c3)n2-c2ccccc2)CC1	i	?	-0.5%	?
Cc1noc(C)c1[S+](=O)([O-])NC1CCCN(Cc2ccc(-c3cncnc3)cc2)C1 (stereo not given)	.	-20.7%	.	?
CCC1(C(=O)Nc2ccc(C)cc2)CCCCC(=O)N1 (stereo not given)	i	-4.4%	-5.3%	0.1%
CC(C)(Oc1nn(Cc2cccc(Cl)c2)c2ccccc12)C(=O)NCC1CCOCC1	i	?	?	?
O=C(Cc1ccc(F)cc1)N1CCC2(C1)C(=O)N(CCc1ccccc1)c1ccccc12 (stereo not given)	i	?	15.6%	44.7µM*
O=C(NCCc1ccccc1)N(C1CCOCC1)C1CCN(CC2CCCCC2)CC1	i	-17.8%	4.1%	?
COc1ccc2[nH]c(C(=O)NCC(=O)N3CCCCCNC(=O)CC3c3ccccc3)cc2c1 (stereo not given)	?	-9.2%	3.5%	?
Cc1nn(-c2ccccc2)c(Oc2ccccc2)c1CCC(=O)NCC1CCCO1 (stereo not given)	i	?	-13.2%	?
COCCOc1ccc2c(n1)CCN(C(=O)Cc1ccccc1)C2	i	-7.3%	0.0%	?
CC(=O)c1cccc(NC(=O)Cn2c(N3CCc4ccccc4C3)nc(C)cc2=O)c1	i	?	-22.0%	44.7µM*
OCC1(O)CCCN(Cc2ccccc2Cn2cccn2)C1 (stereo not given)	i	-10.0%	0.1%	-7.5%
O=C(CN1C(=O)C(c2ccccc2)=NC12CCCCC2)NCc1ccccc1	i	?	0.0%	44.7µM*
CC(C)N1C(=O)C2(CCCC2)C1C(=O)NCCN1CCCCC1 (stereo not given)	i	-7.0%	-1.4%	i
N#CC1CCN(C(=O)c2nc(-c3cc(Cl)cc(Cl)c3)c3ccccn23)CC1	i	?	-4.1%	25.1µM*
O=C(O)COc1ccc(-c2nccc3c2C(=O)N(Cc2c[nH]c4ccccc24)CC(COc2ccc(F)cc2F)O3)cc1 (stereo not given)	44.7µM*	?	3.4%	i
Cc1ccc2nc(C3CCN(Cc4ccccc4)CC3)[nH]c(=O)c2c1	i	3.0%	2.9%	-7.4%
C=CCN(C)C(=O)[C@@H]1Cc2cn(Cc3nccn3C)c3cccc(c23)[C@H](CC(C)C)N1	i	?	3.6%[70.6 µM]	100µM*
OC[C@@H]1O[C@H](CNC2CCOCC2)[C@H](N2CCN(c3ccc(F)cc3)CC2)[C@@H]1O	i	-2.0%	0.8%	1.0%
COc1cccc(CN2Cc3nc(-c4cc5ccccc5o4)ccc3OCC2=O)c1	i	?	-14.8%[70.6 µM]	79.4µM*
O=C(NCCc1ccc(Cl)cc1)C1CCCN(c2nccc(Nc3ccccc3F)n2)C1 (stereo not given)	.	25.1µM*	.	22.4µM*
CCC(=O)NC1CCN(c2ccnc3ccnn23)CC1	.	i	.	i
SMILES	Luciferase inh	NIH3T3 tox	NPR1 antag	HEK293 tox
O=C(Nc1ccc(F)cc1)c1ccn2nccc2c1	50.1µM*	-25.8%[138 µM]	-9.4%[70.6 µM]	?
CC(C)(C)c1ccc(C(=O)Nc2nc3c(s2)C[C@@H]2[C@](C)(CO)[C@H](O)CC[C@@]2(C)[C@@H]3CC(=O)N2CCOCC2)cc1	i	35.5µM*	-3.3%	?
COc1ccccc1C(=O)N1CCC2(CC1)CC(=O)Nc1ccccc1O2	i	-11.0%	-20.0%	44.7µM*
COCC1CN(C)CC12CCN(C(=O)Cc1ccc(OC)c(Cl)c1)CC2 (stereo not given)	i	-21.9%	0.4%	89.1µM*
Cc1ccc(Cc2nc(C3CC(=O)N(c4ccc(Cl)cc4)C3)no2)cc1 (stereo not given)	i	?	-12.3%	?
COc1ccccc1-c1cccc(C(=O)N2CCN(C(C)=O)CC2)c1	.	-27.5%[138 µM]	.	-20.2%[172 µM]
COc1cc(C)c2c(c1C)C[C@H]([C@H](C)C(=O)NC1CCCC1)CC2	i	?	?	39.8µM*
COc1ccc(-c2cc(C[C@H]3CNCC[C@H]3CC(=O)NCc3ccc4c(c3)OCO4)no2)cc1	i	79.4µM*	-16.0%	?
CC(=O)Nc1cccc(-c2cnc3n[nH]c(-c4ccccc4C)c3n2)c1	i	44.7µM*	-22.7%[70.6 µM]	70.8µM*
CCCn1c(C)cnc1CC1CCN(S(=O)(=O)c2ccc3c(c2)CCC3)C1 (stereo not given)	i	?	-5.9%	?
CC(C)Oc1ccc2c(NC(=O)c3ccc(=O)n(C)n3)nn(CC(F)(F)F)c2c1	i	-37.3%	-2.5%	-28.6%
Cn1ncc2c(C(=O)NCc3ccccc3F)cc(-c3cccc(C(F)(F)F)c3)nc21	.	-31.0%	.	-28.3%
Cc1noc(-c2nc(-c3ccc4c(c3)OCO4)no2)n1	?	-4.6%	0.7%	-14.8%
O=C1CCCCC(C(=O)NCc2ccco2)N1 (stereo not given)	i	-2.4%	4.9%	0.8%
CC(=O)N1CC2(Cc3ccccc31)CN([S+](=O)([O-])c1ccc(C)cc1)C2	i	?	0.6%	?
O=C(Cc1c[nH]c2ncc(-c3cccc(OC(F)(F)F)c3)cc12)NCc1cccnc1	?	44.7µM*	?	70.8µM*
C=CCNC(=O)[C@@H]1Cc2cn(Cc3nccn3C)c3cccc(c23)[C@H](CC(C)C)N1	i	79.4µM*	-2.3%[70.6 µM]	?
COc1ccc(-c2noc([C@@H](C)NC(=O)c3nc4ccccc4s3)c2C(=O)O)cc1	?	-13.0%	-1.6%	?
COc1cccc(CN2CC[C@H](c3nc4cc(Cl)ccc4o3)C2)c1	?	89.1µM*	-1.5%[70.6 µM]	?
COc1cccc(-c2ccc(CN3CCCC3C(=O)NCc3ccccc3)cc2)c1 (stereo not given)	.	39.8µM*	.	39.8µM*
CCc1nc2c(c(-c3ccc(Cl)cc3)n1)CCN(Cc1ccc(C#N)cc1)CC2	i	?	7.0%	39.8µM*
CCC(=O)NCC1Cn2cccc2C(=O)N1Cc1ccccc1 (stereo not given)	i	-4.8%	-0.7%	i
Cc1noc(C)c1C(=O)N1CC(CN2C(=O)c3c(c(C)nn3-c3ccccc3)C2C)C1 (stereo not given)	.	-17.8%	.	-4.5%
CN(C)CCNC(=O)c1nc2nc(-c3ccccc3)c(Nc3ccc(F)cc3)cc2n1C	i	?	2.2%[70.6 µM]	56.2µM*
CC(=O)N1CCC(c2nnc3n2C(C(=O)NCCc2ccc(Cl)cc2)CC3)CC1 (stereo not given)	.	-14.0%[138 µM]	.	-23.9%[172 µM]
Cc1cc(NC(=O)N2CCCC(Cn3c(C)nc4cccnc43)C2)ccc1Br (stereo not given)	i	?	-22.1%	31.6µM*
CCOC(=O)C1CCCN(C(=O)c2ccc3nc(-c4ccncc4)oc3c2)C1 (stereo not given)	.	?	.	44.7µM*
CCOc1cccc(CNC(=O)C2Cn3cccc3C(=O)N2)c1 (stereo not given)	i	-5.4%	3.2%	-6.7%
O=C1NC(=NC2CCCC2)C2(CCCN(CC3CCCCC3)C2)N1c1cccnc1 (stereo not given)	.	7.08µM*	.	?
COc1ccc(S(=O)(=O)NC[C@@H]2C=C(C)[C@H](CC(=O)NCc3ccc(C#N)cc3)C[C@H]2C(C)C)cc1	i	25.1µM*	-9.0%	?
